# Experimental data: PubChem BioAssay (NCI)
# About 83,000 compounds went through this panel and 20% of them were active in at least one assay; those are over-represented in the sample as a whole.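 Method: cells in 96-well plates; compound added at one concentration; 48 h incubation; percent growth measured; values under 10 scored active.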 Values without a mark were called inactive. Activity calls are given as the source filed them.
# Assays:
# Assay in all cases: NCI-60 one-dose screen, 48 h (100 = growth as untreated, 0 = no growth, -100 = all killed)
# Details in all cases: 10 µM unless noted
# HCT-15 colon = tested on: HCT-15 colon
# HT29 colon = tested on: HT29 colon
# SNB-75 CNS = tested on: SNB-75 CNS
# SNB-19 CNS = tested on: SNB-19 CNS
# U251 CNS = tested on: U251 CNS
# PC-3 prostate = tested on: PC-3 prostate
# SK-MEL-5 melanoma = tested on: SK-MEL-5 melanoma
# UACC-62 melanoma = tested on: UACC-62 melanoma
# SK-MEL-28 melanoma = tested on: SK-MEL-28 melanoma
# SK-MEL-2 melanoma = tested on: SK-MEL-2 melanoma
# EKVX NSCLC = tested on: EKVX NSCLC
# SN12C renal = tested on: SN12C renal
# UO-31 renal = tested on: UO-31 renal
# TK-10 renal = tested on: TK-10 renal
# ACHN renal = tested on: ACHN renal
# CAKI-1 renal = tested on: CAKI-1 renal
# A498 renal = tested on: A498 renal
# CCRF-CEM leukemia = tested on: CCRF-CEM leukemia
# MOLT-4 leukemia = tested on: MOLT-4 leukemia
SMILES,growth (HCT-15 colon),growth (HT29 colon),growth (SNB-75 CNS),growth (SNB-19 CNS),growth (U251 CNS),growth (PC-3 prostate),growth (SK-MEL-5 melanoma),growth (UACC-62 melanoma),growth (SK-MEL-28 melanoma),growth (SK-MEL-2 melanoma),growth (EKVX NSCLC),growth (SN12C renal),growth (UO-31 renal),growth (TK-10 renal),growth (ACHN renal),growth (CAKI-1 renal),growth (A498 renal),growth (CCRF-CEM leukemia),growth (MOLT-4 leukemia)
C[C@H]1[C@@H]2[C@H]3CC[C@@H]4[C@@]5(C)Cc6c([nH]c7ccccc67)C(C)(C)[C@@H]5CC[C@@]4(C)[C@]3(C)CC[C@]23CO[C@]1(C)[C@@H](C(=O)/C=C/c1ccccn1)C3,85.9%,82.6%,90.9%,85.6%,81.7%,60.3%,88.5%,79%,97.4%,115%,102%,87.1%,60.4%,123%,92.4%,63%,101%,63%,78.8%
CCCCn1c(-c2ccc(O)cc2)cn2c3c(=O)[nH]c(=O)n(C)c3nc12,54.2%,77.6%,53.2%,82.5%,66.7%,68.9%,51.9%,51.2%,74.7%,45.8%,85.9%,78%,70.2%,86.7%,92.6%,86.6%,75.8%,80%,58.6%
O=C1/C(=C\C(Cl)=C/c2ccc([N+](=O)[O-])cc2)SC(=S)N1CCc1ccc(O)cc1,-49.9% (active),-15.3% (active),-27.7% (active),-59.7% (active),-88% (active),-14.8% (active),-78.9% (active),-30.8% (active),-61.2% (active),0.0993% (active),-43% (active),-9.23% (active),-91.4% (active),-32.7% (active),-89.4% (active),-70.5% (active),-27.5% (active),8.16% (active),7.65% (active)
Cc1cc2nc3c4cc(N)ccc4n(CCN(C)C)c3nc2cc1C,-24% (active),14.3%,20.1%,13.2%,16.2%,21.8%,21.8%,6.43% (active),13.3%,17.6%,16.8%,8.2% (active),-6.21% (active),41.3%,-9.44% (active),-3% (active),46.3%,23.8%,3.65% (active)
O=C(N/N=C\c1ccccc1O)C1CC1,92.5%,107%,98.1%,101%,103%,92%,109%,102%,114%,103%,109%,93.6%,71%,118%,108%,115%,113%,83.7%,101%
Fc1cccc(-c2[nH]nc3nc(Nc4cccnc4)sc23)c1,37.1%,14.5%,47.5%,40.2%,38.6%,33.1%,33%,57.2%,68.6%,46.6%,57%,58.5%,46.2%,77.3%,61.5%,21.4%,84.2%,28.8%,48.5%
N#Cc1c(-c2ccco2)nc2c(c(-c3ccccc3)nn2-c2ccccc2)c1-c1ccc(O)cc1,38.4%,30.2%,71.1%,95.9%,61.6%,23.8%,87.1%,89.2%,74.7%,70.4%,56.4%,82.4%,92%,89.2%,72.4%,58.9%,90.9%,41.5%,9.84% (active)
COc1ccc(C2CC(=O)c3c(nc4ccc(Cl)cc4c3N)C2)cc1 (configuration not stated),92.5%,101%,95.7%,103%,106%,101%,98.3%,99.5%,98.4%,118%,97.6%,101%,92.2%,80.6%,105%,88.5%,100%,91.6%,95.1%
